Sampled rows, rich in hits. Any-hit rate of the full collection: about 7.3%.
ELG1 genotox: qHTS screen for small molecules that induce genotoxicity in human embryonic kidney (HEK293T) cells expressing luciferase-tagged ELG1 | 330,000 compounds, 1.3% hits | AID 504466, 2011 | Potency, µM (top dose mostly 46 µM), without a hit: at the highest dose activity change, positive = activation, actives largely listed as activators | HEK293T ELG1-luciferase reporter, luminescence, 16 h; also: % of control where 0% means no effect; nearly all actives have a fitted effect of over 60% in size
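Screening used a luciferase reporter fused to human ELG1 in HEK293T cells. Luminescence was read on a CCD plate imager after 16 hr exposure and 30 min ONE-Glo incubation.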
NPC1 promoter act: qHTS Assay for NPC1 Promoter Activators | 320,000 compounds, 2.4% hits | Potency, µM (series often up to 9.22 µM), for inactives: at the top dose activation, actives largely listed as activators | Huh7 NPC1 promoter luciferase reporter, 24 h | AID 485313, 2010; also: % of control where 0% means no effect; nearly all actives have a fitted effect of over 60% in size
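In 1536-well qHTS, Huh7 cells harboring an NPC1 promoter–luciferase construct received compound for 24 h; activation was quantified by luminescence following luciferase reagent addition.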
Rab9 promoter act: qHTS Assay for Rab9 Promoter Activators. Huh7 Rab9 promoter-luciferase reporter, luminescence, 24 h. 320,000 compounds, 2.8% hits. Potency, µM (series often up to 9.22 µM), inactives show at the highest dose activation, negative = inhibition, hits mostly activators; also: % of control where 0% means no effect; nearly all actives have a fitted effect of over 60% in size
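Cell-based reporter: Huh7 stable for Rab9 promoter-driven luciferase, plated in reduced-serum medium with 10% FBS at 1500 cells/well, compound-treated 24 h at 37 °C, luminescence read after 10 min reagent.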
FLuc modulator: qHTS profiling assay for firefly luciferase inhibitor/activator using purifed enzyme and Km concentrations of substrates (counterscreen for miR-21 project); Luciferin 4-monooxygenase (Photinus pyralis), P08659; purified FLuc, Km substrates, luminescence inhibition; Potency, µM (doses to about 57.5 µM), for inactives: at the top dose activity change, negative = inhibition, usual class: inhibitors; AID 588342, 2011; 360,000 compounds, 6.9% hits;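 also: plate controls were vehicle for no effect and reference inhibitor for full effect; nearly all actives have a fitted effect of over 55% in size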
Target sequence (P08659 whole entry, looked up): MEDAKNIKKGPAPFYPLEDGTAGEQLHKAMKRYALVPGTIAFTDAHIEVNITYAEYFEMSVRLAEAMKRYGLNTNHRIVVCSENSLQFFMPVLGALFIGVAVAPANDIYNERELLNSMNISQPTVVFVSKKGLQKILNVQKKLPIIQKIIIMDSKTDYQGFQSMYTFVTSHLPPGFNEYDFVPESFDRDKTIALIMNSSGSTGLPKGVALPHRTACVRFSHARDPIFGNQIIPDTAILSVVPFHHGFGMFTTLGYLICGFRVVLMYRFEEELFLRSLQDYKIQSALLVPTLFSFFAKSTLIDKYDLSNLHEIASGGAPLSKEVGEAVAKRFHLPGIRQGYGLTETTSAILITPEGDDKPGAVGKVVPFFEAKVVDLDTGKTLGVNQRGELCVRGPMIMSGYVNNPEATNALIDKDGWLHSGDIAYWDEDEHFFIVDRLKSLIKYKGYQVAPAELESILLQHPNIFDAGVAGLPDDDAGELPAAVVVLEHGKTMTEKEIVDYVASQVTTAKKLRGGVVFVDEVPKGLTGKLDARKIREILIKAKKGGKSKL
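Purified P. pyralis luciferase (10nM final) with 10uM D-luciferin and 10uM ATP (Km levels) in 50mM Tris acetate pH 7.5, 10mM Mg acetate, 0.01% Tween-20, 0.05% BSA; qHTS 6-point titration, ~60 µM downward; luminescence read.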
KinaseGlo FLuc: Counterscreen for Luciferase (Kinase-Glo TM) Inhibition; AID 1379, 2008; Kinase-Glo luciferase, ATP luminescence, 8 min; Potency, µM (highest dose often 38.3 µM), for inactives: top-dose activity change, negative = inhibition, most hits filed as inhibitors; Luciferin 4-monooxygenase (Photuris pensylvanica), Q27757; 200,000 compounds, 0.28% hits; also: % is scaled to controls: 0 for no effect and ±100 for the full control effect; nearly all actives have a fitted effect of over 60% in size
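Kinase-Glo luciferase light output from ATP and luciferin was measured with 10 uM ATP, within the enzyme's linear range. Buffer: 50 mM imidazole pH 7.2, 50 mM KCl, 7 mM MgCl2, 0.01% Tween 20, 0.05% BSA; luminescence read after 8 min at ambient temperature.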
SMN2 splice enh: qHTS Assay for Enhancers of SMN2 Splice Variant Expression. HEK293 SMN2-luciferase splicing reporter, luminescence, 30-36 h. Potency, µM (titrated, usually from 46.1 µM), for inactives: top-dose activity change, positive = activation, most hits filed as activators. 210,000 compounds, 2.8% hits. AID 1458, 2008; also: % of control where 0% means no effect; nearly all actives have a fitted effect of over 55% in size
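HEK293 cells carry an SMN2 minigene-luciferase reporter in which exon 7 inclusion puts luciferase in frame. Cells were seeded at 2000 cells/well, attached for 10-12 hours, then exposed to compounds for 30-36 hours at 37C before ONE-Glo luminescence.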
* marks the source's active call; other numbers are inactive results; u = inconclusive; x = no result shown; [ ] = dose if it differs, or a comment. Calls follow the shape of the dose curve; as a rule, active = well fitted curve in the direction sought with a large enough effect; inconclusive = small, poorly fitted or top-dose-only effect, or another doubt; inactive = no such curve, though single readings can be large; an effect the other way counts as inactive or inconclusive. Potency is read from the fitted curve at half-maximal effect.

SMILES	ELG1 genotox	NPC1 promoter act	Rab9 promoter act	FLuc modulator	KinaseGlo FLuc	SMN2 splice enh
O=C(NCCc1ccccc1)c1ccc(CSc2nc3cccnc3n2Cc2ccc(F)cc2)cc1	x	x	x	-11.4%	x	x
Cc1ccccc1CN1CCN(C(=O)c2ccco2)CC1	2.3%	16.0%	14.0%	-17.3%	x	x
Cc1nc2nc(SCc3c(F)cccc3Cl)nn2c(C)c1Cc1ccccc1	x	x	x	5.36µM*	x	x
Cc1nc(NC2CCCCC2)c2nc(-c3ccccc3)n(C(C)CN(C)C)c2n1 (configuration not stated)	x	x	x	x	0.3%	-9.3%
O=C(Nc1nnc(C23CC4CC(CC(C4)C2)C3)s1)c1ccco1	1.16µM*	1.78µM*	1.78µM*	2.13µM*	-0.9%	16.2%
NC1=NC(=Nc2cccc(S(N)(=O)=O)c2)c2ccccc21	9.7%	-7.1%	1.5%	-4.4%	x	x
Cc1cccn2c1nc(=S)n2C(=O)c1ccco1	u	u	1.41µM*	0.675µM*	u	u
Cc1nc2cc(NC(=O)Nc3cccc([N+](=O)[O-])c3)ccc2n1C	u	0.355µM*	0.708µM*	1.9µM*	x	x
N/C(=N\OC(=O)c1cccc(Cl)c1)c1ccccn1	u	3.16µM*	3.16µM*	0.601µM*	-29.0%	14.1µM*
CC(=O)c1cc(-c2ccccc2)n(CCC(=O)Nc2nc3c(C)cccc3s2)c1C	x	x	x	-0.3%	x	x
O=C(O)c1sccc1Oc1ccc(NS(=O)(=O)c2cccc(F)c2)cc1	0.7%	0.3%	-16.0%	1.2%	x	x
CC1CCN(C(=O)CN2CCSc3ccccc32)CC1	x	x	x	-2.0%	x	x
CCc1ccc(-n2nc(C)c3c(C(=O)Nc4cccc(C(F)(F)F)c4)cc(C)nc32)cc1	x	x	x	4.5%	x	x
CC(=O)c1ccc2c(c1)Cc1cc(C(C)=O)ccc1-2	18.4µM*	2.51µM*	1.78µM*	u	x	x
O=C1CSC2(C(=O)N(Cc3ccccc3F)c3ccccc32)N1c1cccc(C(F)(F)F)c1 (configuration not stated)	x	x	x	-1.2%	x	x
Cc1cc(/C(N)=N/OC(=O)c2ccc(Cl)cc2)no1	11.6µM*	3.55µM*	3.16µM*	1.51µM*	x	x
COc1ccc(-c2cc(C(=O)c3c(N)n(C)c(=O)n(C)c3=O)c3ccccc3n2)cc1OC	u	9.1%	24.3%	9.53µM*	-10.3%	x
CCn1c(C)cc(/C=C2\NC(=O)N(Cc3ccccc3)C2=O)c1C	0.0%	8.2%	3.3%	-15.4%	-3.3%	-4.7%
CCCCOc1cccc(C(=O)N(Cc2cccs2)c2ccc(OC)cc2)c1	x	x	x	-13.2%	x	x
CCc1ccccc1Nc1cc(C(=O)NCCc2ccccc2)c2ccccc2n1	x	x	x	-0.3%	x	12.8%
Cc1cccc(Nc2nnc(SCC(=O)c3c(N)n(C4CC4)c(=O)[nH]c3=O)s2)c1	0.7%	1.3%	-4.6%	u	x	x
COc1cc2nc(NCCc3ccccc3)n3nc(-c4cccnc4)nc3c2cc1OC	x	x	x	-4.3%	x	0.0%
Cc1ccc2nc(NC(=O)COC(=O)c3ccncc3)sc2c1	u	u	u	8.49µM*	8.7%	u
Cc1ccc(OC(=O)c2sc3ncn(C)c(=O)c3c2C)cc1	14.5%	2.82µM*	2.82µM*	u	-0.8%	16.8%
CCN1CCN(/C=N/c2nc3c(s2)CCCC3)CC1	0.92µM*	u	u	1.35µM*	-10.8%	-4.5%
SMILES	ELG1 genotox	NPC1 promoter act	Rab9 promoter act	FLuc modulator	KinaseGlo FLuc	SMN2 splice enh
Cc1cccc2sc(NC(=O)CCNS(=O)(=O)c3cccs3)nc12	-7.9%	-10.1%	5.1%	-0.6%	-2.5%	0.9%
O=C(Oc1ccccc1)c1cc2ccccc2oc1=O	2.3%	1.2%	-4.8%	15.1µM*	-7.1%	-0.1%
Cc1ccc(N2CC(NC(=O)C3CCCC3)CC2=O)cc1 (configuration not stated)	x	x	x	-3.8%	x	x
O=C(Nc1ccccc1)OCCOc1ccccc1	11.6µM*	3.98µM*	0.891µM*	10.7µM*	-1.3%	u
Cc1ccccc1-n1nc(CO)c(C(=O)NCC(c2ccccc2)c2ccccc2)n1	x	x	x	-0.3%	x	-69.1%
COCc1cc(C)nc(N/N=C/c2ccc(-c3ccc(Cl)cc3[N+](=O)[O-])o2)c1C#N	-1.0%	0.3%	3.98µM*	-10.3%	-0.5%	-2.5%
COc1ccc(N(CC(=O)N2CCc3ccccc3C2)S(=O)(=O)c2ccc(C)cc2)cc1Cl	x	x	x	-11.7%	x	-12.2%
O=C(O)CC(CC(=O)Nc1ccc(-n2ccc(C(F)(F)F)n2)cc1)c1ccccc1 (configuration not stated)	2.5%	1.7%	-2.6%	3.2%	x	x
CC1CCN(C(=O)c2cc(-c3ccc4c(c3)OCO4)on2)CC1	2.91µM*	0.631µM*	1.12µM*	2.69µM*	x	x
CC(C)(C)/C(O)=C/c1nc2ccccc2[nH]c1=O	-0.4%	-1.0%	0.6%	-0.4%	1.5%	2.3%
COc1cnc(-c2ccccn2)nc1N(C)c1ccccc1	21.3%	-0.2%	1.3%[1.84 µM]	10.7µM*	x	x
CCc1ccc2c(c1)NC(c1ccc(C)cc1)=NC(c1cccs1)=N2	x	x	x	u	x	11.4%
COc1ccc(C(=O)N/N=C/c2ccc(OC(=O)c3ccccc3)cc2)cc1	u	0.7%	5.7%	-0.3%	-2.4%	-9.8%[1.84 µM]
O=C(c1ccc2oc(CCc3ccccc3)nc2c1)N1CCC(O)CC1	u	1.26µM*	1µM*	10.7µM*	x	x
COC(=O)c1ccccc1C(=O)N1CCCC(CCC(=O)NCc2ccc(F)c(F)c2)C1 (configuration not stated)	u	23.8%	u	13.5µM*	1.8%	x
O=C1C2C3C=CC(CO)(O3)C2C(=O)N1c1ccc(-c2ccccc2)cc1 (configuration not stated)	u	13.3%	9.6%	19µM*	-1.2%	16.8%
Cc1ccc(S(=O)(=O)c2nnn3c2nc(N2CCC(C)CC2)c2cc(Cl)ccc23)cc1C	x	x	x	-4.4%	x	0.2%
CC(O)CNc1nc2sc3c(c2c(=O)n1Cc1ccco1)CCCCC3 (configuration not stated)	10.9%	u	29.5%	16.9µM*	x	x
CC(=O)N(\C=C/C=C/C=C1\Sc2ccccc2C1=O)c1ccccc1	-4.7%	-1.5%	6.9%	7.57µM*	-13.5%	-58.2%
Cc1ccc(OCC(=O)Nc2ccc3nn(-c4ccc(Cl)cc4)nc3c2)cc1	x	x	x	1.6%	x	-16.5%

Screens from PubChem BioAssay.
